According to ChEMBL document CHEMBL1157539, “Thousands of chemical starting points for antimalarial lead identification” (Nature, 2010):

Assays:
Format in all cases: functional
Plasmodium falciparum [1] = experiment: GSK_TCMDC: Inhibition of Plasmodium falciparum 3D7 in whole red blood cells, using parasite LDH activity as an index of growth. Test compounds present at 2uM
Plasmodium falciparum [2] = experiment: GSK_TCMDC: Inhibition of Plasmodium falciparum Dd2 in whole red blood cells, using parasite LDH activity as an index of growth. Test compounds present at 2uM
HepG2 = experiment: GSK_TCMDC: Percent inhibition of human HepG2 cell line. Test compounds present at 10uM.

Structure (SMILES) | Inhibition (Plasmodium falciparum [1]) | Inhibition (Plasmodium falciparum [2]) | Inhibition (HepG2)
N#Cc1ccc(N2CCN(Cc3ccc(-c4ccc(-c5nc6cc(F)ccc6[nH]5)s4)cc3)CC2)nc1.O=C(O)C(F)(F)F | 100% | 78% | 12%
CCN(CC)CCn1c2ccccc2c2ccc(C(=O)Nc3ccc4sc(C)nc4c3)cc21.Cl | 84% | 26% | 97%
O=C(NNC(=O)c1ccc(CCN2CCC(c3nc(COCC(F)(F)F)c(-c4ccc(F)cc4)o3)CC2)cc1)Nc1ccc(Oc2ccccc2)cc1 | 100% | 89% | 38%
CN(Cc1cccc(C#N)c1)C1CCN(c2cc(NC(=O)c3cccc(F)c3)ccn2)CC1.O=C(O)C(F)(F)F | 98% | 15% | 0%
O=C(Nc1cccc(OC2CCN(Cc3ccccc3)CC2)c1)c1ccc([N+](=O)[O-])cc1.O=C(O)C(F)(F)F | 100% | 2% | 6%
